High-throughput results as filed in PubChem.
The full list was thinned out, with hits kept by preference.
KDM5B inhibitor = inhibitors of human KDM5B histone demethylase; KDM5B demethylase, FDH-coupled NADH fluorescence (FDH is formaldehyde dehydrogenase); Potency, µM (series often up to 57.7 µM), actives largely listed as inhibitors; 220,000 tested, 2.6% active; active means well fitted inhibition curve with a large enough effect; further: 0% is about no effect; nearly all actives have a fitted effect of over 70% in size
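KDM5BΔAP (200 nM final) in 50 mM HEPES pH 7.5, 0.01% Tween-20 was preincubated 10 min at RT with compound over a concentration range. Substrate mix (H3K4me3 12.5 µM, α-KG 25 µM, Fe²⁺, ascorbate, NAD⁺, FDH) was added, and NADH fluorescence change over 30 min gave dose-response curves.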
The depositor's hits bear a star; i = inactive. Potency means the concentration at half of the fitted maximal effect.

SMILES | KDM5B inhibitor
CC(C(=O)c1ccccc1)C1(O)C(=O)Nc2ccc(Br)cc21 (configuration not stated) | i
COc1ccc(Br)cc1/C=C/C(=O)OC1CCCCC1=O (configuration not stated) | i
O=C([C@@H]1C[C@H](F)CN1C(=O)Nc1cccc(Cl)c1)N1CCCCC1 | i
COc1cccc(-c2ccc3c(n2)CNC(=O)CO3)c1 | 32µM*
Cc1ccc(-c2nc(CSCC(=O)NCc3cccs3)c(C)o2)cc1 | i
CC(NS(=O)(=O)c1ccc(Cl)s1)c1cc2ccccc2o1 (configuration not stated) | i
O=C(N[C@H]1CCN2C(=O)c3cc(-c4ccc(Cl)cc4)ccc3NC(=O)[C@H]12)C1CCCC1 | 25µM*
CN(C)CCNC(=O)c1cc(-c2ccc(F)cc2)cc2ncn(C)c12 | 28µM*
CN1[C@@H](CCC(=O)NCc2cccnc2)CNC(=O)[C@@H]2[C@H]1CCN2Cc1cccc(OC(F)(F)F)c1 | i
COc1ccccc1N1CCN([C@@H]2[C@H](O)[C@H](CO)O[C@@H]2CNC2CCCCC2)CC1 | i
O=C(Cc1c[nH]c2ncc(-c3cccnc3)cc12)N1CCN(c2ccccn2)CC1 | i
CN1CC(=O)N(c2ccccc2F)Cc2c1ncnc2N1CCOCC1 | i
CCC(C)NC(=O)CSc1ncnc2ccccc12 (configuration not stated) | i
COc1cccc(O)c1CN1CCC2(CC1)Cc1ccccc1CNC2=O | i
Cc1nc(C)c(C(=O)O)cc1C(=O)O | i
Cc1ccccc1CN(C)C(C)C(=O)Nc1ccc(N2CCCCC2)cc1 (configuration not stated) | i
CC(C)c1ccc([S+](=O)([O-])c2nnn3c2nc(NCc2ccncc2)c2ccccc23)cc1 | 79µM*
CCc1nc2nccc(-c3ccc(OC)cc3F)n2n1 | i
O=C(NCc1nnc2ccc(-c3ccc(Cl)cc3)nn12)c1cccc2[nH]ccc12 | i
Cc1c(Cl)cccc1S(=O)(=O)Nc1ccc(NC(N)=O)cc1 | i
COCCn1cc2c3c(cccc31)CN(C(=O)COc1cccc(C)c1)CC2 | 32µM*
C#CCN(C)C(=O)C[C@@H]1c2nc(NC(=O)COC)sc2C[C@@H]2[C@](C)(CO)[C@H](O)CC[C@]21C | i
CCn1cnc2c1c(=O)n(CC(=O)OCCOc1cccc(Cl)c1)c(=O)n2Cc1ccccc1 | i
CCc1noc(-c2ccn3c(CNC(=O)Cc4cccc(OC)c4)nnc3c2)n1 | 22µM*
COc1cccc(-c2cc(-c3c(C)noc3C)c3cncn3c2)c1OC | i
SMILES | KDM5B inhibitor
CCCCN(Cc1ccccc1)c1ccc(NS(=O)(=O)c2cc(C)ccc2C)cc1C(=O)O | i
CN(C)c1ccc(-c2nnc([C@H]3CCN(C4CCC4)C3)o2)cc1 | 28µM*
CCOc1ccc(-c2[nH]nc3c2C(c2cc(OC)c(OC)cc2OC)C(C#N)=C(N)O3)cc1OC (configuration not stated) | i
CC(=O)Nc1ccccc1NC(=O)CN1CCCC(C(N)=O)C1 (configuration not stated) | i
COc1ccc(CN2CCn3c(nn(-c4ccc([N+](=O)[O-])cc4)c3=O)C2)cc1 | 32µM*
O=C(c1cnc2c(O)cccn2c1=O)N1CCC2(CC1)OCCCC2O (configuration not stated) | 32µM*
CC(C)(c1nnnn1-c1ccc(Cl)cc1)N1CCOCC1 | i
CCCS(=O)(=O)N1CCc2nc(N3CCc4ccccc4C3)[nH]c(=O)c2CC1 | i
O=C(NCC1CCN(c2cc(-c3ccc(F)cc3)[nH]n2)CC1)c1ccc[nH]c1=O | i
CC1(COc2ccc3[nH]ccc3c2)COc2ccc(C(=O)NCc3cccs3)cc2N1 (configuration not stated) | 40µM*
O=C(Nc1ccc(=O)n2c1[C@@H]1C[C@@H](CN(C(=O)Nc3ccc(F)cc3)C1)C2)c1ccc2c(c1)OCO2 | i
COCc1ccc2c(c1)c(OC(C)(C)C(=O)NC1CC1)nn2CCC(C)C | 40µM*
COc1ccc(-c2ccc3ncc(Nc4ccc(C(N)=O)cc4)n3n2)cn1 | i
CC(=O)Nc1ccc(OCC(=O)N2CCc3ccccc3C2)nc1 | i
CC(=O)Nc1ccc(-c2c(C(C)C)nn(-c3cccc(F)c3)c2OC(C)=O)cc1 | i
COc1cccc(-c2cc3c(=O)n(CCNC(=O)c4ccc(C)cc4)ccn3n2)c1 | 18µM*
O=C(NCc1ccccc1)C1CCN(S(=O)(=O)c2ccc(OC(F)(F)F)cc2)CC1 | i
Cc1ccc(-n2nc(C)c([C@@H]3C=C[C@@H](NC(=O)CC(C)(C)CC(=O)O)C3)c2C)cc1Cl | i
Cc1ccc(C)c(Cn2ccn3nc4c(c3c2=O)CCCC4)c1 | i
CN(C)c1cccc(-c2cc(-c3cn[nH]c3)c3cncn3c2)c1 | 40µM*
COc1cccc(CNC(=O)CN2C(=O)N(c3ccc(C(C)C)cc3)S(=O)(=O)c3ccccc32)c1 | i
Cc1ccc2c(COC(=O)c3cccs3)cc(=O)oc2c1 | i
O=C(/C=C/c1cccc(Cl)c1)NC(C1CC1)C1CC1 | i
COc1cc(F)ccc1-c1cc2c(ccn2C)c(C(=O)NCc2cccnc2)n1 | 40µM*
O=C([C@@H]1C[C@H](Oc2ccccc2)CN1C(=O)C1CCC1)N1CCCC1 | i
SMILES | KDM5B inhibitor
CC(=O)N1Cc2ccccc2OC2(CCN(C(=O)NC(C)C)CC2)C1 | i
CCOCCOC(=O)COc1ccc2c(=O)c(-c3ccc(Cl)cc3)c(C(F)(F)F)oc2c1 | i
Cc1ccc(NC(=O)Nc2ccc(C)n(CC(=O)NC(C)c3cccnc3)c2=O)cc1 (configuration not stated) | i
CCNC(=O)CNC(=O)c1cc(Br)ccc1F | i
Cc1noc(-c2cn(C3CCN(C(=O)c4cccc(C#N)c4)CC3)nn2)n1 | i
COc1ccc(C(=O)N[C@@H]2CCC[C@@H]2C(=O)NCCCn2cccn2)cn1 | i
CN(C)C(=O)c1ccc2ccnn2c1 | 32µM*
COCCNC(=O)c1nc(-c2cccnc2)c2cnccn12 | i
Cc1ccc(CN2CCc3nc(C(=O)Nc4ccc(Cl)cc4)oc3CC2)cc1 | 35µM*
Cc1ccc(CN(C)C(=O)Cn2c(Cl)nc3c2c(=O)n(C)c(=O)n3C)cc1 | i
Cc1cc(S(=O)(=O)Nc2ccc(F)cc2)ccc1OCC(=O)NCc1ccc2c(c1)OCO2 | i
CN(Cc1cccc(C(F)(F)F)c1)C(=O)C1(c2ccc(Cl)cc2)CCOCC1 | i
Cc1cccc(C)c1N=C1NN=C(c2ccc3c(c2)CCN3S(C)(=O)=O)CS1 | i
Cc1ccc(CN2C(=O)c3ccccc3Sc3ccc(C(=O)NC4CCCC4)cc32)cc1 | i
CSc1ccc(Cl)c(C(=O)NCCCn2ccnc2)c1 | i
CC(=O)c1ccc(NC(=O)CCc2ncc(-c3ccccc3Cl)o2)cc1 | i
COc1cccc2c(=O)cc(CSCC(=O)Nc3cccc(Cl)c3)[nH]c12 | i
O=C(Nc1ccc2c(N3CCCC3)ncnc2c1)c1cccc(F)c1 | i
O=C(NCc1ccc2c(c1)OCO2)c1ccccc1Cl | i
O=C(NCc1cccc(F)c1)c1ccc(N2CC3CC(C2)[C@H]2CCCC(=O)N2C3)nc1 (some centres not stated) | i
Cc1c(S(=O)(=O)c2ccccc2)c(NC(=O)C(C)C)n(C(C)C)c1C | i
O=C(NCC1CCCO1)c1ccc(-c2nnc(-c3ccccc3)o2)cc1 (configuration not stated) | i
CC(Oc1ccccc1C(C)C)C(=O)N1CCN(c2ncccn2)CC1 (configuration not stated) | i
O=C(NCC(F)(F)F)C1CCN(c2ncnc3sc4c(c23)CCC4)CC1 | i
